Results filed as inconclusive are left out. Activity calls are given as the source filed them. How the source made its calls, unless noted: active means hit-call score of the fitted dose curve at least 0.9, where 1 is the maximum; inconclusive means response in the unintended direction; inactive means score below 0.9.

Experiment [1] in a line: ATG_TCF_b_cat_CIS: Attagene CIS-FACTORIAL HepG2 Assay for human T-Cell-Factor with beta-catenin (TCF/b-cat) (AID 2282965; active means hit-call score of the fitted dose curve at least 0.9, where 1 is the maximum; inactive means score below 0.9). The settings on record: HepG2 TCF/beta-catenin cis-reporter transcription, actives raise or lower the signal. Summed up: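 Endogenous transcription factor activity is captured through cis-promoter reporter constructs transiently introduced into human HepG2 liver cells. Induced reporter mRNA is measured after 24 h and fitted bidirectionally relative to DMSO.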

Experiment [2] can be described thus: ATG_TAL_CIS: Attagene CIS-FACTORIAL HepG2 Assay for human TAL Basal Promoter (AID 2282966; active means hit-call score of the fitted dose curve at least 0.9, where 1 is the maximum; inactive means score below 0.9;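 further: background control endpoint measuring basal TAL promoter reporter mRNA not a specific factor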). The settings on record: HepG2 Attagene cis-factorial TAL promoter reporter; actives raise or lower the signal. Summed up:
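Steps: transfect HepG2 with multiple reporter transcription units; dose 24 h; isolate RNA, reverse-transcribe, PCR-amplify, label with 6-FAM, digest with HpaI; resolve by capillary electrophoresis. Bidirectional fitting against DMSO baseline.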

Experiment [3] in a line: ATG_VDRE_CIS: Attagene CIS-FACTORIAL HepG2 Assay for human Vitamin D Receptor Element (VDRE) (AID 2282968; active means hit-call score of the fitted dose curve at least 0.9, where 1 is the maximum; inactive means score below 0.9). The settings on record: HepG2 VDRE cis-reporter transcription, actives raise or lower the signal. In a few lines: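 In transiently transfected HepG2 liver cells, gain or loss of reporter mRNA after 24 h exposure is scored relative to DMSO, using fluorescence detection by capillary electrophoresis of RT-PCR products.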

In experiment [4] the target is Nuclear receptor subfamily 1 group I member 3 (Homo sapiens) (UniProt Q14994). As to the kind of experiment: ATG_CAR_TRANS: Attagene TRANS-FACTORIAL HepG2 Assay for human Constitutive Androstane Receptor (CAR) (AID 2282969).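 Further: activators raise reporter mRNA above DMSO so AC50 marks induction.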 The settings on record: HepG2 Attagene TRANS-FACTORIAL CAR reporter. In a few lines:
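Readout is reporter mRNA induction, quantified by fluorescent primer extension and capillary electrophoresis after RT-PCR. Cells were HepG2 transiently carrying chimeric NR-Gal4 constructs with GAL4-UAS reporters, treated for 24 h; activity scored upward from DMSO.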

Experiment [5] has as its target Estrogen receptor (Homo sapiens) (UniProt P03372). As to the kind of experiment: ATG_ERa_TRANS: Attagene TRANS-FACTORIAL HepG2 Assay for human Estrogen Receptor alpha (ERa) (AID 2282970). The conditions noted are these: HepG2 Attagene TRANS ERa GAL4 reporter, mRNA. In a few lines: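 Multiplexed cell-based reporter format in HepG2: chimeric ERa-Gal4 protein drives GAL4-UAS reporter transcription. Fluorescent reporter mRNA quantified by capillary electrophoresis 24 hours after dosing; endpoint fitted as signal gain against DMSO.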

Experiment [6] has as its target Steroid hormone receptor ERR1 (Homo sapiens) (UniProt P11474). As to the kind of experiment: ATG_ERRa_TRANS: Attagene TRANS-FACTORIAL HepG2 Assay for human Estrogen-Related Receptor alpha (ERRa) (AID 2282971). The settings on record: HepG2 Attagene TRANS reporter, ERRa transactivation. Summed up:
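Signal gain relative to DMSO for an ERRa-Gal4 chimeric receptor, read as reporter mRNA by RT-PCR/capillary electrophoresis. Human HepG2 liver cells, transient multiplex reporter transfection, 24 h chemical exposure.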

Experiment [7] deals with X-box-binding protein 1 (Homo sapiens) (UniProt P17861). As to the kind of experiment: ATG_Xbp1_CIS: Attagene CIS-FACTORIAL HepG2 Assay for human X-box Binding Protein 1 (XBP1) (AID 2282972; active means hit-call score of the fitted dose curve at least 0.9, where 1 is the maximum; inactive means score below 0.9). The conditions noted are these: HepG2 XBP1 cis-element reporter, Attagene multiplex; actives raise or lower the signal. Summed up:
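HepG2 cells transiently transfected with cis-regulated multiple reporter transcription units; endogenous transcription factor activity measured 24 hours after chemical dosing. Reporter mRNA quantified by RT-PCR, 6-FAM primer extension, HpaI digestion and capillary electrophoresis; bidirectional fitting versus DMSO.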

A short description of experiment [8]: ATG_GAL4_TRANS: Attagene TRANS-FACTORIAL HepG2 Assay for GAL4 (Internal Marker) (AID 2282976). The settings on record: HepG2 Attagene TRANS GAL4 internal marker reporter. Summed up: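 Liver HepG2 line bearing multiplexed GAL4-UAS reporter constructs; 24 h chemical treatment. Transcripts were quantified as fluorescent fragments on capillary electrophoresis after RT-PCR and HpaI cut, with activity fitted upward from DMSO.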

Experiment [9] deals with Estrogen-related receptor gamma (Homo sapiens) (UniProt P62508). As to the kind of experiment: ATG_ERRg_TRANS: Attagene TRANS-FACTORIAL HepG2 Assay for human Estrogen-Related Receptor gamma (ERRg) (AID 2282977).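 Further: hits increase reporter signal over DMSO so potencies reflect activators.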 The conditions noted are these: HepG2 Attagene TRANS reporter, ERRg transactivation. In a few lines: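 HepG2 cells transiently transfected with multiplexed GAL4-UAS reporter units and chimeric NR-Gal4 constructs were exposed to test chemicals for 24 h. Reporter mRNA was measured by RT-PCR, 6-FAM primer extension, HpaI digestion and capillary electrophoresis; gain-of-signal versus DMSO.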

The target in experiment [10] is Bile acid receptor (Homo sapiens) (UniProt Q96RI1). As to the kind of experiment: ATG_FXR_TRANS: Attagene TRANS-FACTORIAL HepG2 Assay for Farnesoid X Receptor (FXR) (AID 2282979).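 Further: hits raise reporter mRNA above DMSO so AC50 marks FXR activation.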 The settings on record: HepG2 Attagene TRANS FXR-GAL4 reporter transcription. Summed up: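 After 24 h chemical treatment of transfected HepG2 cells, GAL4-UAS reporter transcripts driven by an exogenous FXR-GAL4 fusion were measured by RT-PCR and capillary electrophoresis. Increases over DMSO were fitted.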

Experiment [11] has as its target Oxysterols receptor LXR-beta (Homo sapiens) (UniProt P55055). As to the kind of experiment: ATG_LXRb_TRANS: Attagene TRANS-FACTORIAL HepG2 Assay for human Liver X Receptor beta (LXRb) (AID 2282981). The conditions noted are these: HepG2 Attagene TRANS GAL4-LXRb reporter, mRNA. Summed up:
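Cells: HepG2, transiently transfected with GAL4-UAS reporter units plus LXRb-Gal4 fusion. Treatment: 24 h. Detection: reporter mRNA by RT-PCR, 6-FAM labelling, HpaI digestion, capillary electrophoresis.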

Experiment [12] is described as follows: ATG_M_06_TRANS: Attagene TRANS-FACTORIAL HepG2 Assay for M06 Transcription Factor (Internal Marker) (AID 2282983).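 Further: reporter transcript level by RT-PCR then capillary electrophoresis fluorescence.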 The conditions noted are these: HepG2 Attagene TRANS M06 internal marker reporter. Summed up:
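Internal-marker background readout from a multiplexed TRANS reporter system in HepG2; 24 h dosing; mRNA induction quantified by RT-PCR plus capillary electrophoresis fluorescence; DMSO as negative control and baseline.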

Experiment [13] can be described thus: ATG_M_32_TRANS: Attagene TRANS-FACTORIAL HepG2 Assay for M32 Transcription Factor (Internal Marker) (AID 2282984).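 Further: transcript level of a background control reporter unit measured by RT-PCR and capillary electrophoresis.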 The conditions noted are these: HepG2 Attagene TRANS M32 internal marker reporter. In a few lines:
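Using transiently transfected HepG2 cells exposed to test chemicals for 24 h, reporter transcripts are converted to labelled cDNA fragments and quantified by capillary electrophoresis. DMSO defines the activity baseline.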

Experiment [14] addresses Nuclear receptor subfamily 4 group A member 2 (Homo sapiens) (UniProt P43354). As to the kind of experiment: ATG_NURR1_TRANS: Attagene TRANS-FACTORIAL HepG2 Assay for human Nuclear Receptor Related Protein 1 (NURR1) (AID 2282985). The settings on record: HepG2 Attagene TRANS reporter, mRNA readout. In a few lines: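 Cells: HepG2, transiently transfected. Exposure: 24 h. Detection: fluorescence of labelled RT-PCR products separated by capillary electrophoresis; upward fit versus DMSO.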

Experiment [15] addresses Transcriptional activator Myb (Homo sapiens) (UniProt P10242). As to the kind of experiment: ATG_Myb_CIS: Attagene CIS-FACTORIAL HepG2 Assay for human Myeloblastosis (Myb) Proto-Oncogene Transcription Factor (AID 2282986; active means hit-call score of the fitted dose curve at least 0.9, where 1 is the maximum; inactive means score below 0.9). The settings on record: HepG2 Attagene CIS-FACTORIAL Myb reporter transcription; actives raise or lower the signal. In a few lines:
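Fluorescence signals from capillary electrophoresis of RT-PCR-amplified reporter cDNA give the read-out. Cells: HepG2 transfected with multiple cis-regulated reporter units. Exposure lasts 24 hours; DMSO defines baseline for gain or loss of signal.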

Experiment [16] addresses Nuclear respiratory factor 1 (Homo sapiens) (UniProt Q16656). As to the kind of experiment: ATG_NRF1_CIS: Attagene CIS-FACTORIAL HepG2 Assay for human Nuclear Respiratory Factor 1 (NRF1) Orphan Gene (AID 2282987; active means hit-call score of the fitted dose curve at least 0.9, where 1 is the maximum; inactive means score below 0.9). The settings on record: HepG2 NRF1 cis-element reporter, Attagene multiplex; actives raise or lower the signal. In a few lines: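 Transcriptional reporter readout, one component of a 52-endpoint multiplexed HepG2 panel. Exposure 24 h; mRNA detected via RT-PCR and fluorescent capillary electrophoresis; fitting in both directions against DMSO.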

The nature of experiment [17]: ATG_TGFb_CIS: Attagene CIS-FACTORIAL HepG2 Assay for human Transforming Growth Factor (TGF) (AID 2282967; active means hit-call score of the fitted dose curve at least 0.9, where 1 is the maximum; inactive means score below 0.9). The settings on record: HepG2 Attagene CIS TGFb reporter, mRNA transcription; actives raise or lower the signal. In a few lines:
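HepG2 cells transiently transfected with cis-promoter-driven multiplexed reporter units; 24 h compound exposure. Reporter mRNA measured by RT-PCR, 6-FAM labeling, HpaI digestion and capillary electrophoresis; bidirectional fit versus DMSO baseline.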

The nature of experiment [18]: ATG_M_19_TRANS: Attagene TRANS-FACTORIAL HepG2 Assay for M19 Transcription Factor (Internal Marker) (AID 2282974). The conditions noted are these: HepG2 Attagene TRANS-FACTORIAL M19 internal marker reporter. In a few lines:
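Measured here: internal-marker reporter transcript from HepG2 cells transfected with MRTUs, harvested at 24 h. cDNA PCR products were 6-FAM labelled by primer extension, cut with HpaI for 2 h at 37 C, and resolved by CE.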

The target in experiment [19] is Hepatocyte nuclear factor 4-alpha (Homo sapiens) (UniProt P41235). As to the kind of experiment: ATG_HNF4a_TRANS: Attagene TRANS-FACTORIAL HepG2 Assay for human Hepatocyte Nuclear Factor 4 alpha (HNF4a) (AID 2282982). The settings on record: HepG2 HNF4a transactivation reporter, mRNA readout. Summed up: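 Transfected HepG2 reporter cells are dosed for 24 h; reporter RNA is reverse-transcribed, amplified, fluorescently labelled and HpaI-digested before CE sizing. Positive-direction fit against DMSO.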
Sequence of Hepatocyte nuclear factor 4-alpha (Homo sapiens) (P41235 whole entry, looked up): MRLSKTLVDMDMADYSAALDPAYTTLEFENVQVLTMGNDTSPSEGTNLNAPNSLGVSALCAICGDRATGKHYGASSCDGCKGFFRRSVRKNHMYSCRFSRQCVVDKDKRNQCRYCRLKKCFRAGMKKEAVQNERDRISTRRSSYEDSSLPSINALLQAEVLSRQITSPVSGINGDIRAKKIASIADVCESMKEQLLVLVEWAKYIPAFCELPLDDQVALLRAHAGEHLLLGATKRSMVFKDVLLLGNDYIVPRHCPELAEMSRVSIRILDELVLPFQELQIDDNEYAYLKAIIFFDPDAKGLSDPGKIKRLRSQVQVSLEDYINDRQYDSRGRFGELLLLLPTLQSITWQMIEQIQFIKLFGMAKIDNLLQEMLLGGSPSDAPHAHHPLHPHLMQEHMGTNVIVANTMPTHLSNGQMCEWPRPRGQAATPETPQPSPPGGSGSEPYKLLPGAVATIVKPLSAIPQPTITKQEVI

Sequence of Nuclear respiratory factor 1 (Homo sapiens) (Q16656 whole entry, looked up): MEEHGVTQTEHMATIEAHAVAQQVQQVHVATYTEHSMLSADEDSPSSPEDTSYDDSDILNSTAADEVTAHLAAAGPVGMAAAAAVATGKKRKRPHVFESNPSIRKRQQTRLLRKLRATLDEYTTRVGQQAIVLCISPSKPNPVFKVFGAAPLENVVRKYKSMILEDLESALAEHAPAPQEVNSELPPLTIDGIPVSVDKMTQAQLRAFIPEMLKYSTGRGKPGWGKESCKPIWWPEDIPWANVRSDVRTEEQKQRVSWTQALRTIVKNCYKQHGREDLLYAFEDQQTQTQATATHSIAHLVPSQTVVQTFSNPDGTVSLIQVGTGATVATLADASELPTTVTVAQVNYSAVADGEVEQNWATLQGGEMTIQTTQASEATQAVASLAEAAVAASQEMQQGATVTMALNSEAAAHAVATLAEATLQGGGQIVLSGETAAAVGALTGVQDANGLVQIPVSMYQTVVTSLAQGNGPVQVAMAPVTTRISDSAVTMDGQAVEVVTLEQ
Sequence of Estrogen receptor (Homo sapiens) (P03372 whole entry, looked up, the tested form may be a part): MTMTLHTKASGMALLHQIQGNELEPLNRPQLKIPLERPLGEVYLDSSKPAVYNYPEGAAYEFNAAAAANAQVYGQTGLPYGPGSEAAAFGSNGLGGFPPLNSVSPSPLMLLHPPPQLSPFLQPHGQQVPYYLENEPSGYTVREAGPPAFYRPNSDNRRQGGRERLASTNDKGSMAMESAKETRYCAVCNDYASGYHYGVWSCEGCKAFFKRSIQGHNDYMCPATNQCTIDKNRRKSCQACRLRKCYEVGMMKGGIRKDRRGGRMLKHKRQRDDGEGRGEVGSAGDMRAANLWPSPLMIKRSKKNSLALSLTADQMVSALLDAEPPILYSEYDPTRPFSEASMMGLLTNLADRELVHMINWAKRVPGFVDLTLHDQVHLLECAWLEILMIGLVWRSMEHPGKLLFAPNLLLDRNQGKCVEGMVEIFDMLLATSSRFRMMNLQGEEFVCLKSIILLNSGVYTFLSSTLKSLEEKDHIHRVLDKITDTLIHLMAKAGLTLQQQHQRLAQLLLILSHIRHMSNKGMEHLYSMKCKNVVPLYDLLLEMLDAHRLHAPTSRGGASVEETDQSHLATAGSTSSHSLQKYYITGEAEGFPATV
Sequence of Estrogen-related receptor gamma (Homo sapiens) (P62508 whole entry, looked up, the tested form may be a part): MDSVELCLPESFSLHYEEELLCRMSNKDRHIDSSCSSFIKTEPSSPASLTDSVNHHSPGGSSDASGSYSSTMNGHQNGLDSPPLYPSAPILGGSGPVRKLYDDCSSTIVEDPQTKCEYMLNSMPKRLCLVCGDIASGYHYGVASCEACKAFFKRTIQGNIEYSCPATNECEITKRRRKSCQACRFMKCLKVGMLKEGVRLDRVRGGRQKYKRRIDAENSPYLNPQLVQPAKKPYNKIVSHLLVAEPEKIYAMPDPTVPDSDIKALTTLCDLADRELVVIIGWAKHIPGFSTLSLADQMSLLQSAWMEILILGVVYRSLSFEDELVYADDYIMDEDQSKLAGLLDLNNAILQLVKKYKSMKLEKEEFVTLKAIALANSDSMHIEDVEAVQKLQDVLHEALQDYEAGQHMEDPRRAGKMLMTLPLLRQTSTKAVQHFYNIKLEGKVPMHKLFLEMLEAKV
Sequence of Bile acid receptor (Homo sapiens) (Q96RI1 whole entry, looked up, the tested form may be a part): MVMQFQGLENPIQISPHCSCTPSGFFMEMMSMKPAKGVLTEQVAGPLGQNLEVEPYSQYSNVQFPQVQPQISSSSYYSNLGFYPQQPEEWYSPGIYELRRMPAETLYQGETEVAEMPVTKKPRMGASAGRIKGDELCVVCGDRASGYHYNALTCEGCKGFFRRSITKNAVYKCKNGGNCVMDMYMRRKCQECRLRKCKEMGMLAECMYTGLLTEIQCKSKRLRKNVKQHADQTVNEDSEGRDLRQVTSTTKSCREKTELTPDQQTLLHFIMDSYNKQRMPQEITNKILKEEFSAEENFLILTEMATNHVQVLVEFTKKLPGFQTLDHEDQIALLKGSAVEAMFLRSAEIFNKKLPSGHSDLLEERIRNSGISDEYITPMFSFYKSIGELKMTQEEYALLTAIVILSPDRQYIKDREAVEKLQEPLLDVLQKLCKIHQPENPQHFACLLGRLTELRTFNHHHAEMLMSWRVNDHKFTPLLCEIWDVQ
Sequence of Oxysterols receptor LXR-beta (Homo sapiens) (P55055 whole entry, looked up, the tested form may be a part): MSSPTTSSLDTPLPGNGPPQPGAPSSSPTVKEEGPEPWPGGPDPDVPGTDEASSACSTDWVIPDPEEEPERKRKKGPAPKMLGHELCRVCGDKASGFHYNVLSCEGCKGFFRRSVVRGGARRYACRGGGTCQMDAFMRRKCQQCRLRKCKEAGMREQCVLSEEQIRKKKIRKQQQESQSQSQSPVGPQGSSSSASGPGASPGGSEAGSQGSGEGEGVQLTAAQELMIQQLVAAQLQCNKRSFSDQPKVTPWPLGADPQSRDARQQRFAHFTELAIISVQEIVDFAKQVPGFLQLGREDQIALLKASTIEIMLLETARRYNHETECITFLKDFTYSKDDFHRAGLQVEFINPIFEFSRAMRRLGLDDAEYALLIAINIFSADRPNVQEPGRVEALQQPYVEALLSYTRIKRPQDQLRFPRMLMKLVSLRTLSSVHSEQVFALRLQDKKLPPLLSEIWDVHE
Sequence of Steroid hormone receptor ERR1 (Homo sapiens) (P11474 whole entry, looked up, the tested form may be a part): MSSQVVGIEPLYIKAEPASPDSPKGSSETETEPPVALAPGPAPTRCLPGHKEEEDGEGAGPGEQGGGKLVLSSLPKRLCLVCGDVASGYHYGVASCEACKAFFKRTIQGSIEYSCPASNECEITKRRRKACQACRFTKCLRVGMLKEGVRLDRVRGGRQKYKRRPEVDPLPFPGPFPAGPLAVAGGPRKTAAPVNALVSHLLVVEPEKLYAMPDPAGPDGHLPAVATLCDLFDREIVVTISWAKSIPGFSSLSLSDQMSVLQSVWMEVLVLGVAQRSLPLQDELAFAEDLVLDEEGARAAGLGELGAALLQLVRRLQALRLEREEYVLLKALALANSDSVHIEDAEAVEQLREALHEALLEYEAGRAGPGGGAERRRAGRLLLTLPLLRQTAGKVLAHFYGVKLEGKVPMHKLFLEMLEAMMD
Sequence of Nuclear receptor subfamily 4 group A member 2 (Homo sapiens) (P43354 whole entry, looked up): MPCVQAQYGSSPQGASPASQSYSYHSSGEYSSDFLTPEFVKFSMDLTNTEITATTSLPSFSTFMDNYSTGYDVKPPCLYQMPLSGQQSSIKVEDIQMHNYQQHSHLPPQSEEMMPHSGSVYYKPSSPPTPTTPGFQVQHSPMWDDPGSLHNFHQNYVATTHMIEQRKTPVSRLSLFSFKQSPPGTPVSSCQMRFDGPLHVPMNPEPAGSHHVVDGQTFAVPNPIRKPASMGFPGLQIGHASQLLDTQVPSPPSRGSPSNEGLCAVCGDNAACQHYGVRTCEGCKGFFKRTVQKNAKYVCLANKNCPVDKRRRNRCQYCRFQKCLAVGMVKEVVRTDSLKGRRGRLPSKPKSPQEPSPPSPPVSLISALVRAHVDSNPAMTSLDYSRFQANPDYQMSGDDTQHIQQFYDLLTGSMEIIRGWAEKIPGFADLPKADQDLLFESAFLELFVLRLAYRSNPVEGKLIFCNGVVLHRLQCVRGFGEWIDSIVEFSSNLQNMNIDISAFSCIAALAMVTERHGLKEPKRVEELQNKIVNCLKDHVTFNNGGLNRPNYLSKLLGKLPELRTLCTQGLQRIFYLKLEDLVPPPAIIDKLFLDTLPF
Sequence of Transcriptional activator Myb (Homo sapiens) (P10242 whole entry, looked up): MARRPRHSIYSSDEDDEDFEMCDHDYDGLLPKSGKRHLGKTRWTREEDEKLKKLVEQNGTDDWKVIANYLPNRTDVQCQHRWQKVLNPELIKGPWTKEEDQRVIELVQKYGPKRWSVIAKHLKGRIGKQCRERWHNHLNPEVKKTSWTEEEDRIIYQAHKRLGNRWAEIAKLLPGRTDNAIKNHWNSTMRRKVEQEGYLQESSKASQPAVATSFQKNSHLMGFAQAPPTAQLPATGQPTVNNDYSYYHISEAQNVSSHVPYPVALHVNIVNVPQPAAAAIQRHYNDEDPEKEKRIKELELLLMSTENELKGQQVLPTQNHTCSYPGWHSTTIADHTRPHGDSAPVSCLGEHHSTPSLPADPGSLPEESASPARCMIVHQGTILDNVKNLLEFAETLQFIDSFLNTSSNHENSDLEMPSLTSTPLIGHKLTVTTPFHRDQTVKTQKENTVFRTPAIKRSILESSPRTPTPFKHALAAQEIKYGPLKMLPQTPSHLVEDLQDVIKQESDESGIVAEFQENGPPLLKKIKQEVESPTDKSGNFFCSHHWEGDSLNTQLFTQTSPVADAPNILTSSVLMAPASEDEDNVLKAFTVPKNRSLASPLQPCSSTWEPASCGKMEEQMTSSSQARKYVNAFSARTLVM
Sequence of X-box-binding protein 1 (Homo sapiens) (P17861 whole entry, looked up): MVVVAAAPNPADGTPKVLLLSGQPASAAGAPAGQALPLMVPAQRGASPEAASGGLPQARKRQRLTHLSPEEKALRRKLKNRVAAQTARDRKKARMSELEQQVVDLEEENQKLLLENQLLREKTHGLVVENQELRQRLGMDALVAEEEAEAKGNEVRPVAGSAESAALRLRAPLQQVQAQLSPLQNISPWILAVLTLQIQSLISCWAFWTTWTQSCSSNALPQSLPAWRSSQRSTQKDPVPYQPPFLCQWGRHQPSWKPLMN

As for `CCCCC[C@H](O)CC(=O)CCc1ccc(O)c(OC)c1`, the compound was called inactive in experiment [1], in experiment [2], in experiment [4], in [5], in experiment [6] and in experiment [7]. Also, the outcome in experiment [8], in experiment [9], in experiment [10], in [11], in experiment [12] and in experiment [13] was inactive. Moreover, the compound was classed as inactive in experiment [14] and in experiment [15]. Besides, the AC50 in [3] is 27.7 µM (active); in experiment [16], 152 µM (active).

Regarding `COCC(C)OCC(C)O` (stereo unspecified), the outcome in experiment [1], in experiment [2], in experiment [17], in [3], in [6] and in experiment [7] was inactive. For the same compound, the compound was called inactive in [18], in [10], in experiment [19], in experiment [12], in experiment [15] and in experiment [16].

Take `O=C(OCCOCCOC(=O)c1ccccc1)c1ccccc1`: the compound was called inactive in experiment [1], in [2], in experiment [3], in [7], in experiment [18] and in experiment [10]. For the same compound, the outcome in experiment [11], in experiment [19], in [12], in experiment [15] and in experiment [16] was inactive.

As to `COc1ccc([N+](=O)[O-])cc1N`, the compound was called inactive in experiment [1], in experiment [2], in experiment [3], in experiment [5], in [7] and in experiment [18]. In addition, the outcome in experiment [8], in experiment [19], in experiment [15] and in [16] was inactive.

For `CN(C)C=O`, the compound was classed as inactive in experiment [1], in experiment [2], in [17], in [5], in experiment [7] and in experiment [18]. Also, the call in [8], in experiment [9], in experiment [10], in experiment [11], in experiment [12] and in experiment [13] was inactive. In addition, the outcome in experiment [15] and in experiment [16] was inactive. Moreover, in [14], the AC50 was 7.38 µM (active).

For the compound `COC(=O)CCCCC(=O)OC`, the compound was called inactive in [1], in [2], in experiment [3], in experiment [5], in [7] and in experiment [8]. Besides, the compound was called inactive in [10], in experiment [12], in [13], in [14], in experiment [15] and in experiment [16].

Regarding `CC(C)CCCCCCOC(=O)CCCCC(=O)OCCCCCCC(C)C`, the outcome in experiment [1], in experiment [2], in [3], in [7], in experiment [18] and in experiment [8] was inactive. In addition, the result in [12], in experiment [15] and in experiment [16] was inactive.

Take `CCCCCCC(=O)O`: the outcome in experiment [1], in experiment [2], in [3], in [4], in experiment [5] and in [6] was inactive. Besides, the result in [7], in [18], in experiment [8], in experiment [9], in [10] and in experiment [11] was inactive. The result in experiment [19], in experiment [12], in experiment [13], in experiment [14], in experiment [15] and in [16] was inactive.

Turning to `C[C@@H]1C[C@H]2[C@@H]3CCC4=CC(=O)C=C[C@]4(C)[C@@]3(F)[C@@H](O)C[C@]2(C)[C@@]1(O)C(=O)COP(=O)(O)O`, the outcome in [1], in [2], in [3], in experiment [5], in experiment [7] and in [18] was inactive. In addition, the call in experiment [8], in experiment [11], in experiment [12], in experiment [13], in [14] and in [15] was inactive. Also, the call in experiment [16] was inactive.

Values taken from PubChem BioAssay (EPA / NIEHS).
